Experimental data published in PubChem BioAssay (NCATS).
Results filed as inconclusive are left out. Calls of active or inactive are those of the source. Calls come from the whole dose curve; as a rule, active = well fitted inhibition curve with a large enough effect; inconclusive = small, poorly fitted or top-dose-only effect; inactive = flat fitted curve, though single readings scatter.

Each compound was assayed on ATS189 (assay: qHTS profiling for inhibitors of Plasmodium falciparum proliferation (AID 504749; note: nearly all actives have a fitted effect of over 60% in size;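 for activity, negative = inhibition: 0% = DMSO vehicle and full inhibition = artemisinin control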)). Conditions: P. falciparum in erythrocytes, SYBR Green DNA, 72 h; series mostly up to 28.7 µM; activity, negative = inhibition: at the top concentration.
Procedure, shortened: (§1)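 Three-day growth assay of blood-stage parasites in erythrocytes (0.3% parasitemia, 2.5% hematocrit) at 37 C, 5% CO2, quantified by SYBR Green DNA staining after overnight detergent lysis.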
Potency is the fitted concentration of half-maximal effect.

Row | Compound | activity, negative = inhibition | Potency
1 | Cn1nnc2c(C(N)=O)ncn2c1=O | 15.2% (inactive) | 
2 | CC(C)OC(=O)C(C(=O)OC(C)C)=C1SC=CS1 | 4.33% (inactive) | 
3 | CC1=NN(c2ccccc2)C(=O)C1 | -2.72% (inactive) | 
4 | COC(=O)Nc1nc2ccc(Sc3ccccc3)cc2[nH]1 | -0.311% [at 12.8 µM] (inactive) | 
5 | CCc1c2c(nc3ccc(OC(=O)N4CCC(N5CCCCC5)CC4)cc13)-c1cc3c(c(=O)n1C2)COC(=O)[C@]3(O)CC | 0.961% (inactive) | 
6 | Cc1noc(NS(=O)(=O)c2ccc(N)cc2)c1C | 10% (inactive) | 
7 | CN1CCN(c2c(F)cc3c(=O)c(C(=O)O)cn4c3c2OCN4C)CC1 | 4.05% (inactive) | 
8 | S=P(N1CC1)(N1CC1)N1CC1 | -0.146% (inactive) | 
9 | CC[C@H](NC(C)C)[C@H](O)c1ccc(O)c2[nH]c(=O)ccc12 | 2.39% (inactive) | 
10 | CC[C@H](C)C(=O)O[C@H]1C[C@@H](C)C=C2C=C[C@H](C)[C@H](CC[C@@H]3C[C@@H](O)CC(=O)O3)[C@H]21 | 0.0348% (inactive) | 
11 | CC(C)(Sc1cc(C(C)(C)C)c(O)c(C(C)(C)C)c1)Sc1cc(C(C)(C)C)c(O)c(C(C)(C)C)c1 | -0.599% [at 12.8 µM] (inactive) | 
12 | Cc1ncc([N+](=O)[O-])n1CCO | 3.07% (inactive) | 
13 | CCCc1cc(C(N)=S)ccn1 | 4.83% (inactive) | 
14 | CCCN[C@H]1CCc2nc(N)sc2C1 | 6.38% (inactive) | 
15 | COC(=O)Nc1nc2ccc(C(=O)c3ccccc3)cc2[nH]1 | 10.6% [at 12.8 µM] (inactive) | 
16 | CC(C)(C#N)c1cc(Cn2cncn2)cc(C(C)(C)C#N)c1 | 2.83% (inactive) | 
17 | COc1c(N2CCNC(C)C2)c(F)cc2c(=O)c(C(=O)O)cn(C3CC3)c12 (stereo not drawn) | 0.42% (inactive) | 
18 | O=C(O)c1cc(=O)[nH]c(=O)[nH]1 | 1.46% (inactive) | 
19 | CNS(=O)(=O)Cc1ccc2[nH]cc(CCN(C)C)c2c1 | 3.6% (inactive) | 
20 | CCOc1cc(N)c(Cl)cc1C(=O)NCC1CN(Cc2ccc(F)cc2)CCO1 (stereo not drawn) |  | 5010 nM (active)
21 | CCC(C)(C)c1ccc(CC(C)CN2C[C@@H](C)O[C@@H](C)C2)cc1 (stereo partly drawn) | -6.93% (inactive) | 
22 | CN(C)c1ccc(C(=C2C=CC(=[N+](C)C)C=C2)c2ccc(N(C)C)cc2)cc1 |  | 282 nM (active)
23 | COc1ccc(C(=O)CC(=O)c2ccc(C(C)(C)C)cc2)cc1 | 2.68% (inactive) | 
24 | CCc1cc(C(N)=S)ccn1 | 4.96% (inactive) | 
25 | NC(=O)N1c2ccccc2CC(=O)c2ccccc21 | 4.98% (inactive) | 
26 | Cc1nnc(NS(=O)(=O)c2ccc(N)cc2)s1 | 2.52% (inactive) | 
27 | CCN(C)C(=O)Oc1cccc([C@H](C)N(C)C)c1 | 6.16% (inactive) | 
28 | CNC1CCCN(c2c(F)cc3c(=O)c(C(=O)O)cn(C4CC4)c3c2OC)C1 (stereo not drawn) | 14.6% (inactive) | 
29 | COc1cc(NCc2ccc3nc(N)nc(N)c3c2C)cc(OC)c1OC |  | 282 nM (active)

Each compound was assayed on ATS95 in the same assay as above. Conditions: P. falciparum in erythrocytes, SYBR Green DNA, 72 h; series mostly up to 28.7 µM; activity, negative = inhibition: at the top concentration.
Procedure, shortened: as §1

Row | Compound | activity, negative = inhibition | Potency
30 | Cn1nnc2c(C(N)=O)ncn2c1=O | -0.198% (inactive) | 
31 | CC(C)OC(=O)C(C(=O)OC(C)C)=C1SC=CS1 | 2.21% (inactive) | 
32 | CC1=NN(c2ccccc2)C(=O)C1 | 4.54% (inactive) | 
33 | COC(=O)Nc1nc2ccc(Sc3ccccc3)cc2[nH]1 | 8.64% [at 12.8 µM] (inactive) | 
34 | CCc1c2c(nc3ccc(OC(=O)N4CCC(N5CCCCC5)CC4)cc13)-c1cc3c(c(=O)n1C2)COC(=O)[C@]3(O)CC | -0.805% (inactive) | 
35 | Cc1noc(NS(=O)(=O)c2ccc(N)cc2)c1C | -5.52% (inactive) | 
36 | CN1CCN(c2c(F)cc3c(=O)c(C(=O)O)cn4c3c2OCN4C)CC1 | 9.49% (inactive) | 
37 | S=P(N1CC1)(N1CC1)N1CC1 | 2.14% (inactive) | 
38 | CC[C@H](NC(C)C)[C@H](O)c1ccc(O)c2[nH]c(=O)ccc12 | 0.429% (inactive) | 
39 | CC[C@H](C)C(=O)O[C@H]1C[C@@H](C)C=C2C=C[C@H](C)[C@H](CC[C@@H]3C[C@@H](O)CC(=O)O3)[C@H]21 | -22.4% (inactive) | 
40 | CC(C)(Sc1cc(C(C)(C)C)c(O)c(C(C)(C)C)c1)Sc1cc(C(C)(C)C)c(O)c(C(C)(C)C)c1 | 14.5% [at 12.8 µM] (inactive) | 
41 | Cc1ncc([N+](=O)[O-])n1CCO | -3.15% (inactive) | 
42 | CCCc1cc(C(N)=S)ccn1 | 1.97% (inactive) | 
43 | CCCN[C@H]1CCc2nc(N)sc2C1 | 1.2% (inactive) | 
44 | COC(=O)Nc1nc2ccc(C(=O)c3ccccc3)cc2[nH]1 | -6.6% [at 12.8 µM] (inactive) | 
45 | CC(C)(C#N)c1cc(Cn2cncn2)cc(C(C)(C)C#N)c1 | -18.5% (inactive) | 
46 | COc1c(N2CCNC(C)C2)c(F)cc2c(=O)c(C(=O)O)cn(C3CC3)c12 (stereo not drawn) | -21% (inactive) | 
47 | O=C(O)c1cc(=O)[nH]c(=O)[nH]1 | 9.16% (inactive) | 
48 | CNS(=O)(=O)Cc1ccc2[nH]cc(CCN(C)C)c2c1 | 15.1% (inactive) | 
49 | CCOc1cc(N)c(Cl)cc1C(=O)NCC1CN(Cc2ccc(F)cc2)CCO1 (stereo not drawn) |  | 10000 nM (active)
50 | CCC(C)(C)c1ccc(CC(C)CN2C[C@@H](C)O[C@@H](C)C2)cc1 (stereo partly drawn) | -24.2% (inactive) | 
51 | CN(C)c1ccc(C(=C2C=CC(=[N+](C)C)C=C2)c2ccc(N(C)C)cc2)cc1 |  | 501 nM (active)
52 | COc1ccc(C(=O)CC(=O)c2ccc(C(C)(C)C)cc2)cc1 | 4.19% (inactive) | 
53 | CCc1cc(C(N)=S)ccn1 | 1.76% (inactive) | 
54 | NC(=O)N1c2ccccc2CC(=O)c2ccccc21 | 2.69% (inactive) | 
55 | Cc1nnc(NS(=O)(=O)c2ccc(N)cc2)s1 | 8.43% (inactive) | 
56 | CCN(C)C(=O)Oc1cccc([C@H](C)N(C)C)c1 | -4.81% (inactive) | 
57 | CNC1CCCN(c2c(F)cc3c(=O)c(C(=O)O)cn(C4CC4)c3c2OC)C1 (stereo not drawn) | -6.92% (inactive) | 
58 | COc1cc(NCc2ccc3nc(N)nc(N)c3c2C)cc(OC)c1OC |  | 631 nM (active)
